The sample as a whole holds a higher share of hits than the screen did.
ST2 IL33 inh: blocks human ST2 binding to IL-33. 2.3% of 78,000 active. AID 1259354. Q01638. inhibition, % for hits at 17 µM. AlphaLISA ST2-Fc/biotin-IL-33 interaction, 1 h; in the data active means inhibition above about 30%
Target sequence (Q01638 whole entry, looked up): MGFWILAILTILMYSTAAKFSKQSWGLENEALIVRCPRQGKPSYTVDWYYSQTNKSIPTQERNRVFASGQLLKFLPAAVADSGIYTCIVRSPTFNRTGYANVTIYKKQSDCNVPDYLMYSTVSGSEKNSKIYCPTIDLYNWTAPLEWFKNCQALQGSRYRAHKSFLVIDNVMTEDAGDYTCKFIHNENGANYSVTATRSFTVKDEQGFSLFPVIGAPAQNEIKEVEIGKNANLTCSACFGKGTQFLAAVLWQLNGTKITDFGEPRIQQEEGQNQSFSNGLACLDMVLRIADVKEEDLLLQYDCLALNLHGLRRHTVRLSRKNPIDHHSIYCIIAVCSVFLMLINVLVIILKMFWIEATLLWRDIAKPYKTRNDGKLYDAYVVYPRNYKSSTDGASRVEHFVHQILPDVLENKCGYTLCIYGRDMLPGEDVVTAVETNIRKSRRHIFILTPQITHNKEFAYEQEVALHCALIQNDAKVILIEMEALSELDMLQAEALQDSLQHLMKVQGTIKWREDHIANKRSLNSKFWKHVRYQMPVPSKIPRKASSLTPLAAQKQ
* = called active by the depositor; i = inactive.

SMILES | ST2 IL33 inh
Cc1ccc(SC(C)C(=O)NCc2cnn3ccccc23)cc1 (configuration not stated) | i
COc1ccccc1-c1ncnn1-c1sc2c(c1C#N)CCCCC2 | 48%*
CCOc1ccc(S(=O)(=O)NCC(=O)O)cc1 | i
OCCCn1c(-c2ccc(F)cc2)csc1=Nc1ccc(Cl)cc1 | 46%*
Cc1ccc2c(c1)C1(C(=O)N2)C(C#N)=C(N)OC2=C1C(=O)CCC2 (configuration not stated) | i
CCOc1ccc2c(=O)c(-c3ccc(F)cc3)c(C)oc2c1 | i
COc1ccccc1/C=C/C1=NC(=C\c2cccc(Cl)c2Cl)/C(=O)O1 | i
CN1CCc2cc(Cl)c(O)cc2[C@@H](c2ccccc2)C1 | i
COc1ccc(C2CC(c3ccc(Cl)cc3)Nc3nc(N)nn32)cc1 (configuration not stated) | i
O=[N+]([O-])c1cccc(C(=Nc2ccccc2)NO)c1 | i
Cc1ccc(NC(=O)c2cc3c(C)nn(-c4ccccc4)c3s2)cc1[N+](=O)[O-] | 36%*
CC(Sc1oc(-c2ccco2)nc1S(=O)(=O)c1ccccc1)c1ccccc1 (configuration not stated) | i
COc1cccc(-c2nc3cc(N=Cc4ccc([N+](=O)[O-])cc4)ccc3o2)c1 | i
CC(C)NC(=O)CSc1nc(-c2cccc(Cl)c2)nc2cc(=O)[nH]n12 | 96%*
CC(C)N(Cc1nccn1C)C(=O)c1ccc2oc(CCc3ccccc3)nc2c1 | i
COC(=O)[C@@H](C)NC(=O)[C@H]1CN(C(C)=O)CCN1S(=O)(=O)c1ccccc1 | i
Cc1ccc(C)c(N2CCN(Cc3cc4c(cc3[N+](=O)[O-])OCO4)CC2)c1 | 32%*
CC1C(=O)N(c2ccccc2)C(c2ccc(Br)cc2)S1(=O)=O (configuration not stated) | i
COc1ccc(NC(=O)c2noc3c2CC(C(C)(C)C)CC3)cc1OC (configuration not stated) | i
CC(C)(O)C#Cc1ccc(C(=O)N2[C@@H]3CC[C@H]2CNC(=O)C3)cc1 | i
O=C(NCc1ccc2c(c1)OCO2)c1ccc2c(c1)ncn2C1CCCC1 | i
COc1ccc(Br)cc1CC(=O)O | i
COC(=O)C1=C(NC(=O)c2cc(Cl)ccc2Cl)CCS1 | i
CC(C)c1ccc(C(=O)CSc2ncn[nH]2)cc1 | 30%*
CC(=O)Nc1sc2c(c1C#N)CCC2 | i
SMILES | ST2 IL33 inh
CCOC(=O)Cn1c(=O)oc2cc(Cl)ccc21 | i
c1ccc(C2(CNc3ccccn3)CCCC2)cc1 | i
CN(C)CCn1c(SCC(N)=O)nc2c(sc3ccccc32)c1=O | i
O=C(Nc1ccccc1[N+](=O)[O-])C1=C(O)CCn2c1nc1ccccc12 | 34%*
O=C(NCc1cccnc1)c1ccc2nc3ccc(Cl)cc3c(=O)n2c1 | i
CCSCCOC(=O)C1=C(C)Nc2ccccc2S1 | 43%*
CCC1Oc2ccccc2N(CC(=O)NCCN2CCCC2)C1=O (configuration not stated) | i
CC(=O)N1CCc2cc(Br)cc(S(=O)(=O)CCC(=O)N(C)Cc3ccccc3)c21 | i
CCOc1ccc(-c2nn(-c3ccccc3)cc2/C=c2\sc3ncnn3c2=O)cc1C | i
O=C(Nc1ccc(Br)cc1)c1cccc(Cl)c1Cl | i
O=C(CSc1cn(Cc2cccc(F)c2)c2ccccc12)N1CCCCCC1 | i
Nc1cccc2c1C(=O)N(c1ccc(O)cc1)C2=O | i
Cc1ccc(-n2c(C)nc3c(cnn3-c3ccc(Cl)cc3)c2=O)cc1 | i
Cc1ccc2c(c1)C(=O)C(=O)N2 | i
Cc1ccc(C(=O)Nc2ccccc2C(=O)O)cc1 | i
O=C(Nc1ccccc1C(=O)O)c1ccc(S(=O)(=O)N2CCCCC2)cc1 | i
CN1CCC2(CC1)CN(C(=O)c1cc(-c3ccc(O)cc3)n[nH]1)CCCN2C | i
COc1cc(C=O)ccc1OCCCOc1ccc([N+](=O)[O-])cc1 | i
CC1=C(C(=O)Nc2cccc(C)n2)C(c2cccc(Cl)c2)C2=C(CCCC2=O)N1 (configuration not stated) | i
O=C(CCS(=O)(=O)Cc1ccc(Cl)cc1)NC1CCCC1 | i
Cc1c(Cl)c(C)c([N+](=O)[O-])c(O)c1C=Nc1ccc(F)cc1 | i
CN(C)C(C(=O)N1C[C@@H]2[C@H](C1)[C@H]1CC[C@@H]2O1)c1ccc2c(c1)OCO2 (some centres not stated) | 50%*
O=C(O)c1cc(-c2c[nH]c3ccccc23)n[nH]1 | i
O=C(c1cnc2n(c1=O)CCS2)N(Cc1ccccc1)Cc1ccccc1 | i
CCC(C(=O)Nc1cccc(C)n1)c1ccccc1 (configuration not stated) | i
SMILES | ST2 IL33 inh
O=C(/C=C/c1ccc(O)c2c1C(C(=O)O)C(c1ccc(O)c(O)c1)O2)OC(Cc1ccc(O)c(O)c1)C(=O)O (configuration not stated) | i
O=C1NCCc2c1[nH]c1ccc([N+](=O)[O-])cc21 | 30%*
CCSc1nc(CC(=O)NCc2sc(C)nc2CC)cs1 | 31%*
CC(=O)c1ccc(NC(=O)c2ccc(-c3ccccc3)cc2)cc1 | 30%*
Cc1ccc(N=C2c3cc([N+](=O)[O-])ccc3-c3ncccc32)cc1 | i
O=C(CCCOc1ccccc1)N1CCN(c2ccc([N+](=O)[O-])cc2)CC1 | i
C=CCNc1ccccc1C(=O)N1CC[C@H](O)C[C@@H]1C(=O)O | i
C/C=C(\C)c1cc(OC)c(C)c2c1Oc1c(CO)c(O)cc(/C(C)=C/C(=O)O)c1C(=O)O2 | i
N#CCCC1(CCC#N)CCCC(CCC#N)(CCC#N)C1=O | i
COc1ccc(Nc2c(-c3ccco3)nc3ccc(Br)cn23)cc1 | i
COCCCNC(=O)C1c2cc(OC)c(OC)cc2C(=O)N(C)C1c1ccc(OC)cc1 (configuration not stated) | i
Cc1cc(N2C(=O)c3ccc([N+](=O)[O-])cc3C2=O)no1 | i
NC(=O)NS(=O)(=O)c1ccccc1Cl | i
C=CCOc1ccc(C=Nc2ccc(C)cc2C)c(O)c1 | 38%*
Cc1c(Cl)cccc1Nc1nnc(Cc2ccc(Cl)cc2)c(=O)[nH]1 | i
CC(=O)Nc1ccc(NC(=O)CC(c2ccccc2)c2ccccc2)cc1 | i
CCN(CC)c1ccc(C=NS(=O)(=O)c2ccc(C)cc2)cc1 | i
O=C(Cn1c(=O)[nH]c2ccsc2c1=O)NCc1ccccc1 | i
CCOc1ccc(-c2csc(/C(C#N)=C/c3ccc(OC)cc3)n2)cc1 | 54%*
CC(C)c1ccc(C2CC(c3ccccc3)Nc3ncnn32)cc1 (configuration not stated) | i
Cc1c(-c2ccc(F)cc2)[nH]c2ccc(CNC(=O)C3CCOCC3)cc12 | i
COc1ccc(N2CCN(Cc3cc(OC)c(O)c([N+](=O)[O-])c3)CC2)cc1 | i
O=C(CC[C@@H]1CNC(=O)[C@@H]2C[C@H](NC(=S)NCCN3CCOCC3)CN12)NCc1ccccc1 | 31%*
Cc1ccc(NC(=O)c2ccc(Cl)cc2Cl)cc1[N+](=O)[O-] | i

Source: PubChem BioAssay
